Laboratory results: ChEMBL document CHEMBL3988442, “University of Dundee, Small-Polar-MMV Screening Library” (2021)
The campaign covered roughly 48,000 compounds. About 13,000 (27%) showed an effect of 50% or more. The list shows a part of the results.

System: Wolbachia pipientis
Test: Anti-Wolbachia Cell-Based Screen
Assay type: functional
Parameters: scale not given: in the data most compounds retested in dose-response had high values
Conditions: 5 µM

SMILES	Percent Effect [%]
CN(CC1COc2ccccc2O1)C(=O)C1=NN(C)C(=O)CC1 (stereo unspecified)	-4.029
CC(C)N1CCC(N2CCCC(C(=O)NCC3(O)CCCCC3)C2)CC1 (stereo unspecified)	0.6612
Cc1nc(CN2CCCC2Cn2cncn2)nc2ccccc12 (stereo unspecified)	12.85
CCOc1ccc(CN(C)C2CCN(c3cc(C)nn3C)C2=O)cc1 (stereo unspecified)	-7.061
CCC(CC)c1cc(CNC(=O)N2CCC[C@@H]2CO)on1	-2.754
Cc1cccc(Cc2cc(C)nc(C3CCCNC3)c2)c1 (stereo unspecified)	70.21
O=C(NCCNS(=O)(=O)c1ccc(C(F)(F)F)cc1)c1ccoc1	7.368
Cc1nc(N2CCCC2)nc2c1CN(C(C)C)CC2.O=C(O)C(F)(F)F	-22.93
COCCN(C)C[C@@H]1CN(C(=O)c2ccc(C)c(Cl)c2)C[C@@H]1CO	113.4
COc1ccc(C(CC(=O)O)NC(=O)c2cc(C)on2)cc1 (stereo unspecified)	2.487
CC(=O)NCCCC(=O)NC(C)c1nnc2n1CCC2 (stereo unspecified)	91.49
Cc1ccc(N2CCCC3(CCCC(=O)N3)C2)nn1.O=C(O)C(F)(F)F (stereo unspecified)	-15.09
CCNC(=O)Cn1ncc(N(C)CCc2ccccc2)cc1=O	6.09
N#Cc1ccc(N2CCC3(CC2)CC(Oc2cccnc2)CO3)cc1.O=C(O)C(F)(F)F (stereo unspecified)	18.7
COc1ccc(CN2C[C@H](N3CCCC3=O)[C@@H]3OCCC[C@@H]32)cc1.O=C(O)C(F)(F)F	8.325
CC(C)N(C)Cc1cnc2n1CCN(Cc1cccc(F)c1)C2.O=C(O)C(F)(F)F.O=C(O)C(F)(F)F	118.2
CCN(CC1CN(CCc2ccccn2)CCO1)c1cccnn1 (stereo unspecified)	-0.8374
CC(C)NC(=O)N1C[C@H]2C[C@H](C(=O)N3CCCC3)[C@@H](C1)O2	-51.72
Cc1cc(CCC(=O)N2CCCC2)nc(C2CCCN2)n1 (stereo unspecified)	120.7
CN(C)CCO[C@@H]1CC[C@H]2[C@H]1OCCN2C(=O)c1ccc(F)cc1.O=C(O)C(F)(F)F	97.45
CN(Cc1cn2c(n1)CN(CC1CCOC1)CC2)Cc1ccco1.O=C(O)C(F)(F)F.O=C(O)C(F)(F)F (stereo unspecified)	11.13
COCCC1(CO)CCCN(C(=O)c2cccnc2O)C1 (stereo unspecified)	1.104
CC(NC(=O)CCCc1ccc(Cl)cc1)c1n[nH]c(=O)[nH]1 (stereo unspecified)	26.11
c1csc(-c2noc(COCC3CCCO3)n2)c1 (stereo unspecified)	0.9659
COCCN(C(=O)c1ccn(-c2ccc(OC)cc2)n1)C(C)C(N)=O (stereo unspecified)	143
CCC(C)CN(C)C(=O)NCc1ccccc1-n1cccn1 (stereo unspecified)	-6.014

SMILES	Percent Effect [%]
CCCc1cc(C(=O)N(C)Cc2cnn(-c3cccc(OC)c3)c2)[nH]n1	1.853
COC(=O)C(NC(=O)C1CCCC1)c1cc(F)ccc1F (stereo unspecified)	111.2
Cc1nc(-c2cccc(N3CCC(N4CCCC4)CC3)c2)cs1	-1.882
COC(=O)N1CCCC(NC(=O)NCc2cccc(C)n2)C1 (stereo unspecified)	-5.43
COc1ccccc1OCc1cc(C(=O)N2[C@H](C)CC[C@@H]2C)n[nH]1	-29.7
Cc1ccc(OC2(C(=O)O)CCN(C(=O)c3ccc(F)cc3)CC2)cn1	-2.115
CC(=O)N1CCCC1C(=O)NCCOc1cccc(F)c1 (stereo unspecified)	92.85
CC(O)CN1CCN(C(=O)c2ccn(-c3cccc(Cl)c3)n2)CC1 (stereo unspecified)	1.72
CC(=O)N1CCC(Nc2cccc(OC(F)F)c2C)CC1	-10.39
CC(C)(C)c1nnc2n1C(C(=O)N1CCCC1)CC2 (stereo unspecified)	107.6
CC(=O)NCCCNCc1c(C)nn(CC(C)C)c1N(C)C	-6.238
CCOc1cccc(CNc2ccccc2C(=O)OC)c1O	0.1063
c1cc(-c2cc(C3CCN(Cc4cncnc4)C3)ccn2)ccn1 (stereo unspecified)	-7.458
CSCCC(=O)NS(=O)(=O)c1ccc2c(c1)OCCO2	2.619
CN1[C@H](Cn2cncn2)C[C@@H]2CN(Cc3cccc(C#N)c3)CC[C@@H]21.O=C(O)C(F)(F)F.O=C(O)C(F)(F)F	3.665
CNC(=O)[C@@H](c1ccccc1)N1CCC[C@H]1C(=O)NCc1cccnc1.Cl.Cl	-3.423
c1cc(CN2CCC(Cc3noc(C4CC4)n3)CC2)c2c(c1)OCO2	85.87
Cn1cnnc1-c1cncc(NCc2cccc3c2OCO3)c1	-7.225
CCCNC(=O)C(C)Nc1ccc(OCC)cc1 (stereo not drawn) [PROPETAMIDE]	-10.93
CCn1c(CN(C)C)nnc1C1CCN(Cc2ccccc2)CC1	3.823
Cc1nc(N2Cc3cnn(Cc4ccc(F)cc4)c3C2)no1	-13.57
COc1ccc(-c2noc(CN3CC(n4cc(C)cn4)C3)n2)cc1	101.6
Cc1ccc(-n2c(C)nnc2SCC(O)COCc2ccco2)cc1 (stereo unspecified)	-12.77
CN(C)S(=O)(=O)N1CC[C@H]2OCC[C@@]2(COc2cccnc2)C1.O=C(O)C(F)(F)F	7.883
COc1ccc2c(c1)C1(CCN(Cc3ccncc3)CC1)N(C)CC2	-5.195
CCC(Nc1nccc(C2CCCC2)n1)c1ccccn1 (stereo unspecified)	15.43

SMILES	Percent Effect [%]
CC(=O)N1CCO[C@@H]2CN(S(=O)(=O)C3CC3)C[C@@H]2C1	90.6
CC(=O)N1CCN([C@@H]2CC[C@@H](N(C)C(=O)C3CCCCC3)[C@H]2O)CC1	97.43
CCC(C)(C)NC(=O)Nc1nnc(-c2ccccn2)s1	-10.26
CCn1ccnc1CN1CCCC1c1c(C)nn(C)c1OC (stereo unspecified)	-25.16
Cc1cccc(COC[C@]23COC[C@H]2CN(C(=O)c2ccsc2)C3)n1	4.122
Cc1cccc2c1nc1n2[C@@H](CNC(=O)c2cnccn2)COC1	-0.5308
NC(=O)C(NC(=O)Cc1cnn(-c2ccccc2)n1)c1ccccc1 (stereo unspecified)	-10.55
Cc1nc(C)n(CC2CCCN2c2ncnc3sc(C)c(C)c23)n1 (stereo unspecified)	109.1
CC(=O)N(C)CC(=O)NC1(c2ccc(Br)cc2)CC1	-3.81
O=S(=O)(C1CC1)N1CCO[C@H]2[C@H](OCC3CC3)CC[C@@H]21	103.2
Fc1cnc(N2CC[C@@H]3O[C@@H](COCc4cccnc4)CC[C@@H]32)nc1.O=C(O)C(F)(F)F	-5.936
CCCN(Cc1ccccn1)Cc1ccccc1OC	8.723
Cc1ccc(C(=O)NS(=O)(=O)c2ccccc2C)c(=O)[nH]1	-8.925
CC(C)c1nccn1C(C)C(=O)N1CCN(c2ccccc2Cl)CC1 (stereo unspecified)	-35.17
O=C(CCn1cncn1)Nc1ccc(F)cc1OCC1CC1	-2.529
Cc1nc2c(c(NCC3Cc4ccccc4CN3C)n1)CCNCC2 (stereo unspecified)	-7.174
CCn1nc(C)c(CN(Cc2ccccn2)Cc2ccccc2Cl)c1C	105.5
CC1CCN(c2ncc3c(n2)CN(c2ccc4c(c2)OCO4)C3=O)CC1	-9.746
CCOCC1CN(S(C)(=O)=O)Cc2cnn(CC3CCOCC3)c21.O=C(O)C(F)(F)F (stereo unspecified)	-18.06
CCCC(NC(=O)c1ccc(OC)cc1F)c1nnn[nH]1 (stereo unspecified)	-0.1945
Cc1nccn1CCC1CCCCN1C(=O)c1ccc2nonc2c1 (stereo unspecified)	1.487
O[C@H]1CN(Cc2ccnc(N3CCCC3)n2)CC[C@@]12CCCO2	120.1
CC1=Nc2c(c(=O)[nH]n2C2CCCC2)C(c2ccc(C(=O)O)cc2)S1 (stereo unspecified)	117.5
O=C1N(CC2CCC2)CCCC12CCN(S(=O)(=O)c1cccnc1)C2 (stereo unspecified)	16.59
CC[C@@H]1N(Cc2ccc(C)o2)CCC[C@]12CCC(=O)N2CCOC.O=C(O)C(F)(F)F	120.4
Cc1ncsc1CN1CCOC(C)(C(=O)N2CCOCC2)C1 (stereo unspecified)	106.3

SMILES	Percent Effect [%]
CCOC1CCCN(C(=O)Nc2cnn(CC(F)F)c2)C1 (stereo unspecified)	6.944
CN(C)CCN1CC2(CCCN(c3ncc(Cl)cc3F)C2)CCC1=O (stereo unspecified)	4.533
Cc1csc(N2CCC(NCC3(O)CCc4ccccc43)CC2)n1 (stereo unspecified)	-8.914
CC1CN(C(=O)CN(Cc2ccccc2Br)C2CC2)CCO1 (stereo unspecified)	15.13
COC(=O)C(NC(=O)CCc1ccco1)c1cc(F)ccc1F (stereo unspecified)	117.5
Cc1ccc(C(=O)N2CCO[C@H]3[C@H](OCCN(C)C)CC[C@@H]32)cn1	110.3
O=C1CCCN1Cc1nnc2n1CCCN(C(=O)c1ccco1)C2	122.9
Cc1cc(NC(=O)CN2CCn3c(nnc3C3CC3)C2)no1	-12.55
Cc1nc(C)n(CC2CCCN2c2ncnc3sccc23)n1 (stereo unspecified)	103.4
CCc1nc(CCNC(=O)C2CC2)sc1C	-12.51
Cc1nn(C)c(C)c1OCC(=O)NCc1cccc(C(=O)O)c1	4.585
Cc1c(F)cc(C(=O)O)cc1S(=O)(=O)Nc1ccc2c(c1)OCCO2	-12.89
O=C(Nc1nccs1)N1CCCC(N2CCNC2=O)C1 (stereo unspecified)	-14.98
CCN(C)c1ncnc2c1CCN(C(=O)COC)CC2.O=C(O)C(F)(F)F	-4.529
Cc1cccc(C(=O)N2CCn3cnc(COCC4CC4)c3C2)n1	-8.525
COCCC(=O)N1CCC2(COCc3cnc(-c4cccnc4)nc32)C1 (stereo unspecified)	82.83
CCCc1nnc(NC(=O)N2CCCC(NC(C)=O)C2)s1 (stereo unspecified)	-6.221
Cc1ccc(CNC2(Cc3cc(CO)on3)COC2)o1	-19.01
CCC(C)(CC(=O)OC)NCc1cc(C)on1 (stereo unspecified)	-8.886
O=C(c1cc(=O)[nH]c(=O)[nH]1)N1CCCCC1c1ccc(F)cc1 (stereo unspecified)	-19.12
COc1ccc(C2C3=C(COC3=O)Nc3[nH]nc(C)c32)cc1OC (stereo unspecified)	3.297
c1csc(CN2CCCN(c3ccc(Cn4ccnc4)cn3)CC2)c1	106.4
O=C(NCc1ccc(F)cc1)NCC(O)(c1cccs1)C1CC1 (stereo unspecified)	0.4051
